# Many of the other results were omitted from the sample, so hits are more common in it than they were.
# Tgondii IFNg: blocks Toxoplasma gondii growth in the presence of IFN-gamma. Toxoplasma gondii growth in IFN-gamma-treated host cells; stronger effect = lower value. actives 3.8% (n = 69,000). activity change, negative = inhibition, % (no concentration beside the values); in the data active means activity change below about -70%, passing the limit was not always enough;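 further: host cells are HeLa cells infected with Toxoplasma gondii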
# Active calls of the source: *; i = inactive.
SMILES,Tgondii IFNg
Cc1cc2n(n1)CCCN(C(=O)CC1COCCN1)C2 (stereo unspecified),-8
C[C@@H]1CN([C@H](C)CO)C(=O)c2cc(NC(=O)Nc3ccc(C(F)(F)F)cc3)ccc2O[C@@H](C)CCCCO[C@H]1CN(C)S(=O)(=O)c1ccc(Cl)cc1,11
COc1ccc(-c2ccc(C(=O)N3CCCC(c4ccccc4)CC3)cn2)cn1 (stereo unspecified),-10
CCOc1ccc2oc(C)c(C(=O)N3CCN4C(=O)CNC(=O)C4C3)c2c1 (stereo unspecified),100
CC(C)CN1C(=O)CCc2cc(NC(=O)C3CCCCC3)ccc21,-37
N#Cc1c(-c2ccccc2)cc(-c2ccccc2)nc1SCc1nnc(-c2ccccc2)o1,-100*
O=C(CN1C(=O)CCc2cc(S(=O)(=O)N3CCCCC3)ccc21)Nc1cccc(Cl)c1,-88*
CN(C)Cc1noc2c1CN(Cc1nccn1C)CC2,-75*
COc1ccc(CNC(=O)CCC2N=C3c4ccccc4N=C(SCc4cc(=O)n5ccccc5n4)N3C2=O)cc1 (stereo unspecified),8
COc1ccc(NC(=O)NCC(c2cccnc2)c2cn(C)c3ccccc23)cc1 (stereo unspecified),i
CN(Cc1nncn1C)c1ccc(C(=O)N2CCC(Cn3cccn3)CC2)cn1,-4
CC(=O)N1C[C@H]2CCCN(c3ncc(C)cn3)[C@H]2C1,16
Cc1cccc(-c2nc(Cn3nnc(C(=O)NCc4ccc(C(C)C)cc4)c3C)c(C)o2)c1,-89*
Cc1cc(Nc2cnccn2)cc(C2CCCN(C(=O)CN3CCc4ccccc4C3)C2)n1 (stereo unspecified),28
c1ccc(C2CCCN2Cc2cnc(-c3cccs3)nc2)nc1 (stereo unspecified),-54
COc1ccc2c3c(n(C)c2c1)[C@@H](CO)N(C(=O)CN(C)C)CC31CN(Cc2nccs2)C1,-109*
Cc1nc(N)sc1C(=O)NCCO,9
Cc1cc2ncc(-c3ccccc3)nc2cc1C,401
Cc1ccc(Nc2nc(C(=O)Nc3ccccc3Cl)nc3ccccc23)cc1,-58
CN(C)CCN1CCO[C@@H]2CN(Cc3ccsc3)C[C@@H]21,-46
Cc1ccc(S(=O)(=O)Nc2ccc3c(c2)C(=O)N([C@@H](C)CO)C[C@H](C)[C@@H](CN(C)S(=O)(=O)c2cccs2)OCCCC[C@@H](C)O3)cc1,-90*
O=C1CCCc2c1c1ccccc1n2Cc1ccccc1,-47
O=C(Nc1ccc(Cl)cc1)c1csnn1,28
COc1cc2c(cc1CN1CCCCC1CN1CCOCC1)OCO2 (stereo unspecified),70
O=C(c1ccc2cccnc2c1O)N1CCCC(CCc2ccc(F)cc2)C1 (stereo unspecified),-81*
SMILES,Tgondii IFNg
O=C(CN1CCOC1=O)N1Cc2cnn(Cc3ccc(F)cc3)c2C1,5
O=C(Cn1c(=O)cc(-c2nc(C3CC3)no2)c2ccccc21)NCc1ccccc1F,68
O=C(c1ccno1)N1CCC2(CC1)CC(=O)N(CCO)c1ccccc12,-2
CCCc1ccc(-c2nccn2CCc2nc(C)cc(=O)[nH]2)o1,1
O=C(O)c1cc(-c2ccc3c(c2)OCO3)n[nH]1,5
O=C(Nc1ccc(Cl)cc1)ONC(=O)c1ncc(C(F)(F)F)cc1Cl,15
CC(C)(C)NCC(O)COc1ccccc1C(=O)CCc1ccccc1 (stereo unspecified),-30
Cc1nc2n(Cc3ccccc3)c3ccccc3n2c1C(=S)Nc1ccccc1,-114*
O=C(CCC1N=C2c3ccccc3N=C(SCc3ccccc3F)N2C1=O)NCc1cccs1 (stereo unspecified),7
CN1C(=O)CC2C1CCN2C(=O)c1ccc[nH]1 (stereo unspecified),94
Cc1ccc(NC(=O)c2c(O)c3cc(F)cc4c3n(c2=O)C(C)CC4)nc1 (stereo unspecified),4
CCOC(=O)Cc1ccc(NC(=O)N2CCC3(CC2)c2cccn2-c2ccc(C)cc2N3CC)cc1,-35
O=c1[nH]c(=O)n([C@H]2CC(O)[C@@H](CO)O2)cc1C(F)(F)F (stereo partly specified),-50
CCc1nc(Nc2ccc3c(c2)OCO3)c2nnn(Cc3ccccc3Cl)c2n1,-99*
Cc1ccc(C(=O)NCCSCc2ccccc2Cl)cc1,-21
CC(C)c1nccc(CN2CCN(S(=O)(=O)c3ccccc3)CC2)n1,4
N#Cc1ccc(-c2ccc3c(c2)[C@H]2[C@H](CCN2C(=O)C2CCCCC2)[C@H](CO)N3)cc1,-31
Cc1ccc(C)c(NC(=O)Cn2ncc3c(N4CCN(c5ccccn5)CC4)ncnc32)c1,-3
O=C(Nc1ccc(OC(F)(F)F)cc1)c1c(O)c2ccccc2[nH]c1=O,10
CCOCC1CCC2(CCN(C(=O)CCc3ccccc3C)CC2)N1C (stereo unspecified),-3

# Screening data (PubChem BioAssay)
